For 33 targets, log2 fold change results are on record in the supplement of paper PMC10849652.

About 7,900 targets were measured; listed, in parts, are those with a hit and a random draw of the rest. About 0.6% of all pairs of compound and target were hits. Unmarked numbers belong to inactive results.

Sequence of UniProt Q8WXD2 (Q8WXD2 whole entry, looked up): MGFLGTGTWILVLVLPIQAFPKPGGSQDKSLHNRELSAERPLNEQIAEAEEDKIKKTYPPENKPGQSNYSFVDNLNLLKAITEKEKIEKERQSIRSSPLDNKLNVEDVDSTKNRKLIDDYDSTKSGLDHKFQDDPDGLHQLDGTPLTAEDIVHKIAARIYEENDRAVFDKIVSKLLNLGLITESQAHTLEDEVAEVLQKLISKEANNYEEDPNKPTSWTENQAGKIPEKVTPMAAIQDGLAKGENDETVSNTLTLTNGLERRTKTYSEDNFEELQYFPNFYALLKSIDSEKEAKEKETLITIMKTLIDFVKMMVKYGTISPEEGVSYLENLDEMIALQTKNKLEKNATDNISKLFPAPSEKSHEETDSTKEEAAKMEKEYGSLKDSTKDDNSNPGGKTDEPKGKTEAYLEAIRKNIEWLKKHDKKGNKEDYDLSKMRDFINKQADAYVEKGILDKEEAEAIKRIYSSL
Sequence of UniProt Q14498 (Q14498 whole entry, looked up): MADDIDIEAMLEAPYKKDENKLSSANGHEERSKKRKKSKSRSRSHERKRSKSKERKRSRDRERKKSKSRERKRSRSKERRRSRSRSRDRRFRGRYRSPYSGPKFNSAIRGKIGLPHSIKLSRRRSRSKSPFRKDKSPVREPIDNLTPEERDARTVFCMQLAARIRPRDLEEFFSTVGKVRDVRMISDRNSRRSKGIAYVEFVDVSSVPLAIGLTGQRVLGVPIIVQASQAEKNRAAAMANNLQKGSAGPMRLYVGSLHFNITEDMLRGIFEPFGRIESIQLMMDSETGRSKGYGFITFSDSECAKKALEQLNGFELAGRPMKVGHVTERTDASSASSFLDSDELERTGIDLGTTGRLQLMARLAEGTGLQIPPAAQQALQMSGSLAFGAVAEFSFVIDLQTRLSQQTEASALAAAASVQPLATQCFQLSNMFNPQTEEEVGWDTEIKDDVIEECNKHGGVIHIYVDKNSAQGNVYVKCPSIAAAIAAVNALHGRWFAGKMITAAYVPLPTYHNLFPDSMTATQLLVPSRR
Sequence of UniProt O14796 (O14796 whole entry, looked up): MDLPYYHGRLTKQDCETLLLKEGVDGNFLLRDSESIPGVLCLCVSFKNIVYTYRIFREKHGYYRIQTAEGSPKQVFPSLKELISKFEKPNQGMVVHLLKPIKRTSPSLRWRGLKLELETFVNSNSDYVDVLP
Sequence of UniProt O95486 (O95486 whole entry, looked up): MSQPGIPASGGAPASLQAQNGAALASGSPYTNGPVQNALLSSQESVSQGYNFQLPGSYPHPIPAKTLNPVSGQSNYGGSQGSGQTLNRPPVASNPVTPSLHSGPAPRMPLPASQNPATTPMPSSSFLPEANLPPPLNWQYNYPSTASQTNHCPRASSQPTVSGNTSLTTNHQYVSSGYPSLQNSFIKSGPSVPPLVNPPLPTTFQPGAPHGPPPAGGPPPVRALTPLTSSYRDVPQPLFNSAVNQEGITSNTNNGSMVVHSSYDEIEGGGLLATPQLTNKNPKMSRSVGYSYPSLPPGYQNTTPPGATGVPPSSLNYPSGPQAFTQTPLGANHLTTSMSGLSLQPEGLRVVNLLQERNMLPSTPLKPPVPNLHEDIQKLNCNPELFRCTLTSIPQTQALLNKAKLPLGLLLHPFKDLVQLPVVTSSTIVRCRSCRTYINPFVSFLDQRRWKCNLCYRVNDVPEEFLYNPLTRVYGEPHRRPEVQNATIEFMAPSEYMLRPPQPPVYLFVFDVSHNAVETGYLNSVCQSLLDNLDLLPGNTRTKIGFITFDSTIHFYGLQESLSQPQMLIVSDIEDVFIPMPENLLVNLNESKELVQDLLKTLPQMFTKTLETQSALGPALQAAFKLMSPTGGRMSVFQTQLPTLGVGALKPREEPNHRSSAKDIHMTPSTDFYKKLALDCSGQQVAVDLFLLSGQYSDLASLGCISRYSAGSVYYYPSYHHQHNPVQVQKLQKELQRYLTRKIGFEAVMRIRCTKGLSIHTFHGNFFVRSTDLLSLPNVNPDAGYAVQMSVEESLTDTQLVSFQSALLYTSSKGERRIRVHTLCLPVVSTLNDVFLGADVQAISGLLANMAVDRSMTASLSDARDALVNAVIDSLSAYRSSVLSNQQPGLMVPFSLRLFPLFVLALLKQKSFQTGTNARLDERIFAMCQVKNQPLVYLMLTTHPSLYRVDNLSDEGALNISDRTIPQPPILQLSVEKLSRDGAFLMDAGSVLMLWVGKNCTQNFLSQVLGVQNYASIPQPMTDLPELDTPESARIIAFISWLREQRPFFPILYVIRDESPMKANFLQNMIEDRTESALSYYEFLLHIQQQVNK
Sequence of UniProt P46063 (P46063 whole entry, looked up): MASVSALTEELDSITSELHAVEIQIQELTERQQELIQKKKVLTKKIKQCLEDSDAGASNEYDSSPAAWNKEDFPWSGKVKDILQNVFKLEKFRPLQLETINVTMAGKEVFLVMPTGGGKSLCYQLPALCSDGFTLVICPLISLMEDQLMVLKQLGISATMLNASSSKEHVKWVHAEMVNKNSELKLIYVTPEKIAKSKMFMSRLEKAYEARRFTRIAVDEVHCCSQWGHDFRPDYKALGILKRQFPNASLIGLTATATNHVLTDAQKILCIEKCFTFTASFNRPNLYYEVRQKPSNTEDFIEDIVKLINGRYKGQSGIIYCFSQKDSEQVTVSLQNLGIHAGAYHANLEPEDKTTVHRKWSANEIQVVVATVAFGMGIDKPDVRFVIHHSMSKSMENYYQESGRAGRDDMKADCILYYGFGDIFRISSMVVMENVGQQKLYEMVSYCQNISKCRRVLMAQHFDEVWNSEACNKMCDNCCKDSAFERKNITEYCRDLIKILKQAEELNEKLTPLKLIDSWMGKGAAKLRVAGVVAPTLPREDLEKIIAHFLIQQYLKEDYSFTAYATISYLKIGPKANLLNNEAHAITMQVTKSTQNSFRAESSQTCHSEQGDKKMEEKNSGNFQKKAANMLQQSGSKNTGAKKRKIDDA
Sequence of UniProt Q9Y3L5 (Q9Y3L5 whole entry, looked up): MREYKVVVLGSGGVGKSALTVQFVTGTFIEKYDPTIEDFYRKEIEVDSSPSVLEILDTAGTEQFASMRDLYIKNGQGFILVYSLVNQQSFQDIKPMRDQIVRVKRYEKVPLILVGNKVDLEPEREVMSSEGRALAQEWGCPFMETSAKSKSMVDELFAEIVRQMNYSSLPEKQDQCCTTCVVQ
Sequence of UniProt Q9NR46 (Q9NR46 whole entry, looked up): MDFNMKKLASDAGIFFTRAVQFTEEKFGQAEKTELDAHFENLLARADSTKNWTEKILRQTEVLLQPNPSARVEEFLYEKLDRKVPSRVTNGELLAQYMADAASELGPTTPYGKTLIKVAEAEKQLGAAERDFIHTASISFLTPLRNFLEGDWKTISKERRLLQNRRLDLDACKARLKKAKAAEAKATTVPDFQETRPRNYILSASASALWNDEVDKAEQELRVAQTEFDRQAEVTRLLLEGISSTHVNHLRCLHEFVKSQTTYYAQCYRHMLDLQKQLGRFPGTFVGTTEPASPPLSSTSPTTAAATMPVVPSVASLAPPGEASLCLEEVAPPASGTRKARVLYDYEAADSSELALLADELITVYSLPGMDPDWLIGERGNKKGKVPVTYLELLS
Sequence of UniProt Q9UKM9 (Q9UKM9 whole entry, looked up): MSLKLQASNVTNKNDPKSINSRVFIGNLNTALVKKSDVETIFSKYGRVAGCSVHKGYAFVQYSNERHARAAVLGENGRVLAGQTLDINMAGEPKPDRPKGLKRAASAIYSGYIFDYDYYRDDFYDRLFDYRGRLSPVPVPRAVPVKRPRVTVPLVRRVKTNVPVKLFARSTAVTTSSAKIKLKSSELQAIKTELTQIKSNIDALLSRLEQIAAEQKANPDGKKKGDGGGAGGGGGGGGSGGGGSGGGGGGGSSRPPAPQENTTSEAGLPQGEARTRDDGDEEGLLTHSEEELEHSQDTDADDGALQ
Sequence of UniProt O43819 (O43819 whole entry, looked up): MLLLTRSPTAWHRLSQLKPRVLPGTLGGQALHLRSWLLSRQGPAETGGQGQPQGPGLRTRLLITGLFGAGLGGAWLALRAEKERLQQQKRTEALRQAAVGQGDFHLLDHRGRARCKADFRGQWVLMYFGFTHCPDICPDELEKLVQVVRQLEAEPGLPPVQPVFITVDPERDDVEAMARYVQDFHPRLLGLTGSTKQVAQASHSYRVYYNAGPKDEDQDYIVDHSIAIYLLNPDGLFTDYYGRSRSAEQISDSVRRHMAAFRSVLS
Sequence of UniProt P51812 (P51812 whole entry, looked up): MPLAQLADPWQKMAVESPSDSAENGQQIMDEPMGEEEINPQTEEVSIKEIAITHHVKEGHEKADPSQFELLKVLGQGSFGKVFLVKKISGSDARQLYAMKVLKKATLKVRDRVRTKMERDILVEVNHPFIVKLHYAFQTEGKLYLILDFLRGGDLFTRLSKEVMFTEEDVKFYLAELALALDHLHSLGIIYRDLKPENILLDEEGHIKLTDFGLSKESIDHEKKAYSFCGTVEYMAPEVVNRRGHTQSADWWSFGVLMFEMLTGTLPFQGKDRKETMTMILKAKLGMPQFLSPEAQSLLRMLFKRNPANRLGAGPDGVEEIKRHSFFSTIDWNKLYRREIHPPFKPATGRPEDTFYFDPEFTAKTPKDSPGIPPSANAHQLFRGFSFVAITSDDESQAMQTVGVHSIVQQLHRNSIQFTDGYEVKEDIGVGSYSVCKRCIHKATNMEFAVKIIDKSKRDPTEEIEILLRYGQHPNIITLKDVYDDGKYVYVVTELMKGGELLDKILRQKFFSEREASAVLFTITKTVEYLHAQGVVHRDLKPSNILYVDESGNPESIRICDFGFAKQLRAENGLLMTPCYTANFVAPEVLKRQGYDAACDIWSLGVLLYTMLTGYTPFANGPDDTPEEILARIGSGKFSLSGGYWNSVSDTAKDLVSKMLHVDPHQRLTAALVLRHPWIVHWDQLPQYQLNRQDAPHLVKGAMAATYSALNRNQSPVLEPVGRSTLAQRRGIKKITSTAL
Sequence of UniProt P51151 (P51151 whole entry, looked up): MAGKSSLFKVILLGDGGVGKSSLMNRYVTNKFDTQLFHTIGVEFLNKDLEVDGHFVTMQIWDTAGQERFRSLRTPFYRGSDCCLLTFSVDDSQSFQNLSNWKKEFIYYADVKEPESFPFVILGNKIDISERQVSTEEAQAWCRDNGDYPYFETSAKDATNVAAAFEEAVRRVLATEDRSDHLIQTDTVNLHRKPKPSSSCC

Compound in one assay: CCCc1cc(C)[nH]c(=O)c1CNC(=O)c1cc(-c2ccnc(N3CCN(C)CC3)c2)cc2c1cnn2C(C)C
The assay is described as follows: log2 fold change, soluble protein after heating vs DMSO (PISA); higher = thermal stabilisation; K562 cells, 10 uM, 30 min; active = over 0.2 and 3.5 SD of the protein, either way, in both replicates (recomputed). The method, boiled down:
(§1)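 For each measurement, 10 μM compound was applied for 30 min to K562 cells at 2×10^6 cells/mL. Aliquots were heated for 3 min across 48°C-58°C, pooled, and extracted in PBS with 0.5% NP-40 at 4°C; the supernatant after 21,000xg for 90 min was soluble protein. This was quantified by TMTpro 16plex LC-MS/MS with channel sums equalised, and thermal stability was reported relative to control samples from duplicates, on a log2 fold-change scale.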
For the target SCAMP2 (UniProt H3BUB6), the log2 fold change is -0.232.

Consider SIK3 (UniProt H0Y4E8), for which the log2 fold change is -0.026.

SCG3 (UniProt Q8WXD2): the log2 fold change is 0.11.

As for RCOR3 isoform 3 (UniProt Q9P2K3), the log2 fold change is -0.022.

SCAF8 isoform 2 (UniProt Q9UPN6): the log2 fold change was -0.013.

In the case of SASH1 (UniProt O94885), the log2 fold change was -0.031.

For SCAMP2 (UniProt O15127), the log2 fold change is 0.013.

Turning to RBBP6 (UniProt Q7Z6E9), the log2 fold change is -0.023.

For the target RAF1 isoform 2 (UniProt P04049), the log2 fold change was -0.113.

Take RPS6KA3 (UniProt P51812): the log2 fold change was 0.042.

With RBM39 (UniProt Q14498), the log2 fold change was 0.034.

For RALY (UniProt Q9UKM9), the log2 fold change is 0.005.

As to ROCK1 (UniProt Q13464), the log2 fold change is -0.019.

Regarding RECQL (UniProt P46063), the log2 fold change was -0.007.

Regarding SH3GLB2 (UniProt Q9NR46), the log2 fold change is 0.021.

Take RAB9A (UniProt P51151): the log2 fold change is 0.003.

On to RAD50, A0A494C0Y7, for which the log2 fold change was -0.244.

With SH2D1B (UniProt O14796), the log2 fold change is -0.146.

Consider SLBP (UniProt Q14493), for which the log2 fold change was 0.024.

As to SERINC1 (UniProt Q9NRX5), the log2 fold change was -0.874 (active).

As to RAP2C (UniProt Q9Y3L5), the log2 fold change was -0.052.

Turning to SCO2 (UniProt O43819), the log2 fold change was 0.059.

As for RUFY3 isoform 3 (UniProt Q7L099), the log2 fold change was -0.093.

As for RETSAT (UniProt Q6NUM9), the log2 fold change is -0.091.

In the case of SEC31A (UniProt O94979), the log2 fold change is -0.032.

RBIS (UniProt Q8N0T1): the log2 fold change was -0.074.

On to SLC12A9 (UniProt Q9BXP2), for which the log2 fold change is -0.059.

On to RNF167 (UniProt Q9H6Y7), for which the log2 fold change is -0.096.

For RCOR1 (UniProt Q9UKL0), the log2 fold change was -0.032.

For SEC24A (UniProt O95486), the log2 fold change is 0.08.

Compound in the next assay: CCN(CC)Cc1ccc2cc(COC(=O)Nc3ccc(C(=O)NO)cc3)ccc2c1 [givinostat]
The description is as above. The method, boiled down:
as §1
Consider SCAMP2 (UniProt H3BUB6), for which the log2 fold change is -0.024.

On to SIK3 (UniProt H0Y4E8), for which the log2 fold change was 0.098.

As for SCG3 (UniProt Q8WXD2), the log2 fold change is -0.043.

For the target RCOR3 isoform 3 (UniProt Q9P2K3), the log2 fold change was 0.075.

As to SAMD4B (UniProt Q5PRF9), the log2 fold change is 0.201.

For the target SCAF8 isoform 2 (UniProt Q9UPN6), the log2 fold change was 0.038.

Take RBM48 isoform 2 (UniProt Q5RL73): the log2 fold change is -0.03.

For SASH1 (UniProt O94885), the log2 fold change was -0.063.

For the target SCAMP2 (UniProt O15127), the log2 fold change is -0.085.

For the target RBBP6 (UniProt Q7Z6E9), the log2 fold change is 0.043.

As for RAF1 isoform 2 (UniProt P04049), the log2 fold change is 0.016.

With RPS6KA3 (UniProt P51812), the log2 fold change is -0.227.

As to RBM39 (UniProt Q14498), the log2 fold change was 0.131.

Take RALY (UniProt Q9UKM9): the log2 fold change was 0.209.

For the target ROCK1 (UniProt Q13464), the log2 fold change is 0.031.

In the case of RECQL (UniProt P46063), the log2 fold change was 0.038.

Regarding SH3GLB2 (UniProt Q9NR46), the log2 fold change was 0.049.

As for RAB9A (UniProt P51151), the log2 fold change was 0.054.

SH2D1B (UniProt O14796): the log2 fold change was -0.028.

SLBP (UniProt Q14493): the log2 fold change was 0.055.

On to SERINC1 (UniProt Q9NRX5), for which the log2 fold change is 0.05.

For the target RAB3IL1 (UniProt E9PK89), the log2 fold change was 0.278.

For RAP2C (UniProt Q9Y3L5), the log2 fold change is -0.044.

On to SCO2 (UniProt O43819), for which the log2 fold change was 0.03.

Consider RUFY3 isoform 3 (UniProt Q7L099), for which the log2 fold change is 0.021.

Consider RETSAT (UniProt Q6NUM9), for which the log2 fold change was 0.31.

With SEC31A (UniProt O94979), the log2 fold change was 0.098.

Consider RBIS (UniProt Q8N0T1), for which the log2 fold change was -0.02.

In the case of SLC12A9 (UniProt Q9BXP2), the log2 fold change is -0.014.

As for RNF167 (UniProt Q9H6Y7), the log2 fold change is 0.005.

Regarding RCOR1 (UniProt Q9UKL0), the log2 fold change was 0.114.

Turning to SEC24A (UniProt O95486), the log2 fold change is 0.072.
